Assay results taken from ChEMBL document CHEMBL3988442, “University of Dundee, Small-Polar-MMV Screening Library” (2021).
The whole screen tested about 48,000 compounds, of which about 13,000 (27%) showed an effect of 50% or more. The list shows a part of the results.

The molecules below were run on Wolbachia pipientis (assay: Anti-Wolbachia Cell-Based Screen). Details: 5 µM.
Format: functional
Set-up: scale not given: in the data most compounds retested in dose-response had high values

Row | SMILES | Percent Effect
1 | CC(C)c1ccccc1NC(=O)N1C[C@@H]2CC[C@H](C1)N(C)C2=O | -22.21%
2 | O=C(O)C(F)(F)F.O=C(c1ccco1)N1CCO[C@@H]2CN(Cc3nccs3)CC[C@@H]2C1 | 104%
3 | CC(=O)N(Cc1ncc(C)o1)C1CCN(Cc2sc(C)nc2C)C1 (stereo not given) | 115.4%
4 | Fc1cccc(CN2CCC(c3noc(-c4cnccn4)n3)CC2)c1F | 134.1%
5 | CCS(=O)(=O)N1CCc2ccc(NC(=O)NCCc3ccccc3)cc21 | 122.4%
6 | c1csc(N2CCN(Cc3cc4n(n3)CCNC4)CC2)n1 | -2.451%
7 | c1ncn(CC2CN(Cc3csc(C4CCCC4)n3)CCO2)n1 (stereo not given) | -2.779%
8 | Cn1c(CS(=O)(=O)Cc2ccc(Cl)cc2)cc(=O)n(C)c1=O | 5.826%
9 | O=C(NC1CCC1)[C@@H]1CCO[C@@H]2CCN(CCc3ccccc3)C[C@H]21.O=C(O)C(F)(F)F | 10.39%
10 | CSCCC1c2nc[nH]c2CCN1Cc1cc(Cl)ccc1O (stereo not given) | -0.8881%
11 | COc1cccc(C(=O)N2CCN(Cc3nc(C(C)C)no3)CC2)c1 | 117.9%
12 | CC(NCCn1cccn1)c1ccccc1F (stereo not given) | 17.82%
13 | Cn1cc(C(=O)CC2CCCN2C(=O)c2cncc3ccccc23)cn1 (stereo not given) | 0.2394%
14 | O=C(O)C(F)(F)F.O=C(O)C(F)(F)F.O=C(c1ccccn1)N1Cc2nccn2CC(CN2CCOCC2)C1 (stereo not given) | -3.585%
15 | CN(C)Cc1ccnc(C2CN(Cc3nccs3)CCO2)n1 (stereo not given) | 100.5%
16 | O=C(c1cc(F)cc(Cl)c1)N1C[C@@H]2CC[C@H](C1)N(Cc1ccccc1)C2 | 106.3%
17 | COc1cccc(NC(=O)NCc2cnn(C)c2)c1 | 90.55%
18 | CN1CCC(CNC(=O)Cc2ccc(N(C)C)cc2)CC1 | -0.2873%
19 | O=C(Cc1ccccc1C(F)(F)F)N1CCC2(CC1)OCCCC2O (stereo not given) | 121.4%
20 | COc1ccc(CN2CCCCC2Cn2nc(C)nc2C)cc1F (stereo not given) | 112.6%
21 | CCN1CCOC(CNCc2ccc(C)s2)C1 (stereo not given) | 96.42%
22 | CCOc1ccc(NC(=O)NCc2cccnc2OCC)cc1 | 105.6%

Row | SMILES | Percent Effect
23 | NC(=O)C1CCN(C(=O)CSC2CCCc3ccccc32)CC1 (stereo not given) | -6.301%
24 | Cc1n[nH]c(C)c1CCN(C)C(=O)c1ccc(CN2CCCCC2)cc1 | -26.72%
25 | Nc1nc(C2CCN(C(=O)c3cncs3)CC2)cs1 | -2.594%
26 | OC(CNCCn1cccn1)COc1ccc(Br)cc1 (stereo not given) | 2.37%
27 | Cc1nnc(SCCC(=O)N(C)Cc2ccc(F)cc2Cl)[nH]1 | 5.698%
28 | CC(C)NC(=O)N1CCN(S(=O)(=O)C2CC2)CC2(CC(=O)N(C)C2)C1 (stereo not given) | -16.72%
29 | O=C1CN(CC[C@@H](O)c2ccccc2)CCN1c1ccccc1Cl | -4.837%
30 | Cc1occc1C(=O)N1C[C@@H](C(=O)NCc2ccco2)C[C@H]2OCC[C@H]21 | 100.5%
31 | Cn1ncc(C(=O)OCC2CCN(c3ccccc3)C2)c1C(F)F (stereo not given) | 4.797%
32 | CN(CC1(CO)CCOCC1)[C@@H]1c2ccccc2C2(CCNCC2)[C@H]1O | 1.582%
33 | Cn1ccnc1CN1CCN(c2ccc(C#N)cn2)CC1 | -0.9775%
34 | O=C(NCC1CC1)[C@@H]1CC[C@@H]2[C@@H](CCN2CCOCc2ccccc2)O1 | -46.75%
35 | CCc1nc(CN(C)CC2CCN(CC(C)O)CC2)no1 (stereo not given) | -10.69%
36 | Cc1ccc(CNC(=O)CN2CCN(CC(O)C3CC3)CC2)cc1.Cl.Cl (stereo not given) | -4.273%
37 | OC(CN1CCN(CC2CCCCC2)CC1)c1ccccc1 (stereo not given) | 21.16%
38 | N#Cc1cccc(CN2Cc3nccn3CC(COCC3CC3)C2)c1.O=C(O)C(F)(F)F (stereo not given) | 104.1%
39 | COCCN1CCc2ncc(CNc3cc(N(C)C)ncn3)n2CC1 | -5.126%
40 | CNC(=O)[C@H]1C[C@@H]2CN(C(=O)c3ccco3)C[C@@H]2N1S(C)(=O)=O | 10.85%
41 | CCCNC(=O)Nc1ccc2c(c1)N(S(=O)(=O)CC)CC2 | 85.58%
42 | Cc1cc(N(C)C)nc(N2CCn3c(nnc3C(C)C)C2)n1 | -5.2%
43 | O=C(O)C(F)(F)F.O=C(c1ccccn1)N1CCC2(CC1)C(=O)Nc1ccccc12 | -9.696%
44 | CS(=O)(=O)N1CCC2(CC1)CC(OCC1CCOCC1)CO2 (stereo not given) | -4.18%

Row | SMILES | Percent Effect
45 | CNC(=O)[C@H]1C[C@@H]2CN(S(=O)(=O)c3ccccc3)C[C@@H]2N1C(C)=O | -8.592%
46 | CC(C)CCC(=O)N1CCN(c2ncnc3nc(N)ccc23)CC1 | -4.213%
47 | CN(CC(N)=O)S(=O)(=O)c1ccc(F)cc1F | -1.274%
48 | Cc1ccc(C2CCCCCN2Cc2cn(C)nc2C)cc1 (stereo not given) | 6.787%
49 | CCCn1cc(C(=O)NCCc2ccncc2)c(C)n1 | -13.4%
50 | CN(Cc1cccc(Cl)c1)Cc1nnsc1Cl | -20.09%
51 | CN(C)Cc1cc(=O)n2c(n1)CN(CC1CCOCC1)CCC2 | -13.06%
52 | CCc1ccccc1OCC(=O)Nc1ccnc(OCCN(C)C)c1 | 4.07%
53 | CSCCC1c2nc[nH]c2CCN1Cc1ccccc1C(F)(F)F (stereo not given) | -7.167%
54 | Cc1cccc(-c2nc(C)nn2CN2CCN(c3ncccn3)CC2)c1 | -20.31%
55 | O=C(Nc1ncn(CC(=O)N2CCCCCC2)n1)C1CCCO1 (stereo not given) | -2.557%
56 | O=C(Cn1c(=O)n(Cc2ccco2)c2ncccc21)NC1CC1 | 115.8%
57 | COc1ccc(C)cc1-n1cnnc1C1CCCN(C)C1 (stereo not given) | 8.034%
58 | CCN(CC)C1CCN(C(=O)NCc2c(C)noc2C)CC1 | -4.062%
59 | CCOCCNCc1cc(O)c2cc(C)ccc2n1 | -3.741%
60 | Cc1noc(C)c1CCC(=O)Nc1ccn(C)n1 | 102.9%
61 | Cc1cccc(C(C(=O)N(C)Cc2ccco2)N(C)C)c1 (stereo not given) | 9.844%
62 | COCC(=O)N1CCC2(CC1)COC(COCc1ccccn1)C2.O=C(O)C(F)(F)F (stereo not given) | -3.538%
63 | O=C(O)CCNC(=O)C1(c2cccc(Br)c2)CCOCC1 | -13.76%
64 | Cc1nc(C)n(CC2CCCN2CCC(=O)N2CCCCC2)n1 (stereo not given) | 145.3%
65 | Cc1nc(C2CCCNC2)cc(N(C)CCc2ccccc2)n1 (stereo not given) | 1.735%
